Screens: PubChem, The Scripps Research Institute Molecular Screening Center
Hits are enriched below; roughly 3.4% of the tested compounds scored in any of these assays.
GPR151 activ: human GPR151 activation. 650,000 tested, 1% active. PathHunter beta-arrestin GPR151 cells, luminescence. Q8TDV0. activation, % at 11.2 µM; in the data active = activation above about 4.9%;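 note: 0% = median of compound wells and 100% = cells with positive control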
TEAD-YAP inh: TEAD-YAP interaction inhibition; 640,000 tested, 1.4% active; inhibition, % at 9.12 µM; AID 1259422; HEK-TIYL cells, TEAD-Gal4/YAP UAS-luciferase luminescence; in the data active = inhibition above about 32%;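 note: 0% = median of test compound wells and 100% = reference inhibitor wells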
MITF primary: blocks human microphthalmia-associated transcription factor; O75030; AlphaScreen MITF homodimerization, bead proximity signal; inhibition, % at 2.6 µM; 650,000 tested, 0.91% active; AID 1259374; in the data active = inhibition above about 50%;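 note: 0% = vehicle wells with protein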
FBW7 act: human FBW7 E3 ligase activation, primary screen; Q969H0; AlphaScreen FBW7–phospho-cyclin E peptide binding, activator screen; normalized activity (activation), % at 26.1 µM; 650,000 tested, 0.13% active; AID 1259310; in the data active = normalized activity above about 1.9%;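 note: purified mutant Fbw7 with reduced substrate affinity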
GPR151 confirm: human GPR151 activation, confirmation screen. shares compounds with GPR151 activ. GPR151 PathHunter beta-arrestin cells, luminescence, 90 min; % of EA-reagent control over plate median. activation, % at 11.2 µM. 6,700 tested, under 10 active. AID 1508609;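 active = mean percent activation across replicates above the confirmation screen cutoff of 4.91%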
GPR119 counter: GPR119 activation, counter-screen for GPR151 activators. 6,700 tested, 0.3% active. activation, % at 11.2 µM. GPR119 PathHunter beta-arrestin cells, luminescence, 90 min; 0 = compound-well median, 100 = enzyme-acceptor control. shares compounds with GPR151 activ;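 active = mean percent activation in the counterscreen above 29.09%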;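 note: counterscreen on off-target GPR119 to flag nonselective hits from the GPR151 activator screen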
Target sequence (Q8TDV5 whole entry, looked up): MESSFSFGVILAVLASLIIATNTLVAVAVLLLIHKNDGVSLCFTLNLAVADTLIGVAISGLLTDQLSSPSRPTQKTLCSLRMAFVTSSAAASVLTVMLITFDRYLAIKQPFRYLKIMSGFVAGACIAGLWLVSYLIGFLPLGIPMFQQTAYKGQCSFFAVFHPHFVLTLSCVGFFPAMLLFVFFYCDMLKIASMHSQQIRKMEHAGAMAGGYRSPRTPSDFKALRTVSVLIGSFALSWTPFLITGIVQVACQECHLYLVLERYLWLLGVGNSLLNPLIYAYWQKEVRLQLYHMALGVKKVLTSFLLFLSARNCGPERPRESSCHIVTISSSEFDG
* hit, by the source's call; · = no result given; ! = not confirmed by another sample.

SMILES | GPR151 activ | TEAD-YAP inh | MITF primary | FBW7 act | GPR151 confirm | GPR119 counter
O=C(N1CCCCCC1)N1c2ccccc2Sc2ccccc21 | 0.1 | -2.9 | 3.4 | 0.0 | · | ·
COc1cc(CN2CCN(S(=O)(=O)c3ccc([N+](=O)[O-])cc3)CC2)cc(OC)c1OC | 0.2 | -5.6 | 33.9 | -0.1 | · | ·
COc1cccc(NC(=O)CN(C2=NC3CS(=O)(=O)CC3S2)c2ccccc2F)c1 (centres undefined) | 5.0* | 4.3 | 4.4 | -0.3 | -0.2 | -7.3
Cc1c(C(=O)Nc2ccc(NC(=O)c3ccco3)c(Cl)c2)cccc1[N+](=O)[O-] | 7.3* | 5.8 | 13.6 | 0.3 | 0.9 | 12.8
CCOC(=O)CSc1nc2c(sc(=S)n2Cc2ccccc2)c(=O)n1Cc1ccccc1 | 6.0* | -13.7 | -9.6 | 0.1 | 0.2 | -3.9
CC(=O)Nc1ccc(Nc2nc(Nc3ccc(N4CCOCC4)cc3)ncc2C)cc1 | 1.9 | 12.2 | 11.1 | 0.0 | · | ·
COc1ccc(C(=O)NC(=S)Nc2ccccc2O)cc1 | 6.8* | -31.3 | -9.6 | -0.1 | 0.5 | -3.0
O=C(Cc1ccccc1)N1CCC(=O)N(CC2CC2)CC1 | 9.9* | 0.0 | 10.3 | -0.1 | 0.0 | 1.4
COc1ccc(Cl)cc1NC(=O)CC(NCc1ccco1)C(=O)O (centres undefined) | 1.6 | 1.6 | -2.9 | 0.0 | · | ·
CCCN1C(=O)c2ccc(C(=O)Nc3ccc(Br)cc3C(=O)O)cc2C1=O | 0.2 | -5.0 | -2.0 | -0.2 | · | ·
COC(=O)C1=C(C)N(C)C(=O)NC1c1ccc(C(=O)OC)cc1 (centres undefined) | 1.1 | 2.4 | 14.5 | -0.1 | · | ·
O=C(CN1CCCCC1)N/N=C/c1ccccc1O | 5.8* | 13.3 | 49.4 | -0.3 | 1.1 | 11.5
CCOC(=O)C1CCCCN1C1CCC(=O)N(Cc2ccccc2Cl)CC1 (centres undefined) | -0.4 | -1.5 | -9.4 | 0.1 | · | ·
CCOC(=O)c1cc(-c2ccccc2)oc1CN1CCOCC1 | 8.9* | 7.1 | 19.1 | -0.1 | -0.2 | 7.5
COc1ccc2c(c1)COC1(CCN(C(=O)Nc3ccccc3F)CC1)O2 | 7.7* | -20.6 | 1.4 | 0.6 | 0.6 | -1.7
C=CCn1c(SC(C)C(=O)NC(N)=O)nnc1-c1ccc(C(C)(C)C)cc1 (centres undefined) | 8.2* | 2.2 | -7.1 | 0.0 | 0.1 | -3.4
CCN1CCN(C(=O)Nc2ccc(F)c(Cl)c2)CC1 | 1.0 | -7.2 | 10.4 | 0.4 | · | ·
Cc1c(C(=O)Nc2ccc3oc(-c4cccnc4)nc3c2)cccc1[N+](=O)[O-] | 11.2* | -3.2 | 13.7 | 0.0 | -0.8 | 0.4
COc1ccc(CC2CC(=O)N(c3ccc(OC)cc3)C2=O)cc1 (centres undefined) | 0.9 | 3.8 | 1.8 | 0.1 | · | ·
N#Cc1cc2c(nc1SCc1ccc([N+](=O)[O-])cc1)CCCCC2 | 6.1* | 1.7 | -0.6 | 0.0 | 0.0 | -9.4
CCOc1ccc(Cl)cc1S(=O)(=O)NC(C)c1ccccc1 (centres undefined) | 5.1* | -8.9 | -6.3 | 0.1 | -0.3 | 5.2
Fc1ccccc1-c1nn2c(Cc3ccccc3)nnc2s1 | 8.2* | 4.2 | -3.4 | -0.2 | 0.1 | -1.5
CS(=O)(=O)N1CCN(Cc2ccco2)CC1 | -0.6 | -1.4 | 31.1 | -0.2 | · | ·
CCOc1ccccc1OCC(=O)Nc1ccc2c(c1)OCO2 | 2.2 | -27.1 | 4.0 | -0.1 | · | ·
Cc1ccc(CN(C(=O)c2cc3ccccc3oc2=O)C2CCS(=O)(=O)C2)o1 (centres undefined) | -0.3 | -44.6 | -4.9 | 0.3 | · | ·
SMILES | GPR151 activ | TEAD-YAP inh | MITF primary | FBW7 act | GPR151 confirm | GPR119 counter
CCOc1ccc(Cl)cc1C1C2=C(CC(C)(C)CC2=O)N(C)C2=C1C(=O)CC(C)(C)C2 | -0.1 | 4.2 | 12.4 | 0.2 | · | ·
CCC(C)NCCOc1ccc([N+](=O)[O-])cc1 (centres undefined) | 6.6* | 5.1 | -13.7 | 0.1 | 0.4 | 6.3
Cc1ccccc1NC(=O)C(=O)NCC(c1ccc2c(c1)OCO2)N1CCN(C)CC1 (centres undefined) | 5.7* | -9.7 | 1.5 | -0.2 | -0.5 | -5.2
CCN(CC)c1n[nH]c(-c2cccc(Cl)c2)n1 | 5.3* | -29.6 | 14.2 | 0.1 | -0.9 | -8.0
COc1ccc(CCNc2ccnc(NCCCN3CCCC3=O)n2)cc1 | -1.3 | 9.6 | 13.9 | -0.1 | · | ·
Cc1cc(C)c(S(=O)(=O)Nc2ccc(Br)cc2)cc1S(=O)(=O)Nc1ccc(Br)cc1 | 0.1 | 13.3 | 18.0 | 0.0 | · | ·
CCOC(=O)C1=C(C)NC(SCC(N)=O)=C(C#N)C1c1cccs1 (centres undefined) | 0.0 | 5.2 | 4.6 | -0.1 | · | ·
CCOC(=O)c1sc2nc(-c3ccc(C)cc3)cc(-c3ccco3)c2c1N | 0.2 | 2.7 | 12.8 | -0.1 | · | ·
COc1ccc(CCNC(=O)c2cncc(Nc3ncccn3)c2)cc1 | 6.9* | 1.5 | -0.8 | 0.1 | -1.0 | -8.9
Cc1cccc(N2C(=O)CSC23C(=O)Nc2ccc(Br)cc23)c1 (centres undefined) | -0.1 | 10.3 | -1.3 | 0.0 | · | ·
Cc1ccc(CNC(=O)C(C)SCc2ccccc2)cc1 (centres undefined) | 8.1* | -1.6 | -6.5 | -0.1 | 0.2 | 11.8
Cc1ccc(CSc2nnc(-c3cccnc3)n2C)cc1 | -1.3 | -4.5 | 16.4 | -0.3 | · | ·
NC(=O)c1nn(-c2ccccc2)nc1/C=C\C(=O)O | -0.8 | -8.3 | 19.6 | 1.3 | · | ·
COc1ccc(CC(=O)NNC(=O)CSc2nc(C)c(C)c(=O)[nH]2)cc1 | 6.3* | 4.9 | 8.4 | 0.0 | -0.3 | -6.3
OC(COCc1ccc2c(c1)OCO2)CN1CCN(Cc2ccccc2)CC1 (centres undefined) | 6.9* | 1.8 | 1.2 | -0.1 | 0.4 | -2.2
N#Cc1ccccc1Nc1nc(N)nc(Cl)n1 | 0.8 | 1.8 | 35.5 | -0.1 | · | ·
COCCNCCCCOc1c(Cl)cc(C)cc1Br | -1.0 | 2.4 | 41.0 | 0.0 | · | ·
CC1=NC2(CCN(C(=O)NC(C)C)CC2)N=C1c1ccccc1 | 9.1* | -4.7 | 10.9 | 0.4 | -0.2 | -5.8
O=C(Cc1cccs1)NCC1(c2ccc(F)cc2)CC1 | 11.8* | 1.4 | -0.9 | 0.1 | 0.7 | -5.2
CC(C)OCCCNC(=O)C(=O)NC(C)c1ccccc1 (centres undefined) | 5.3* | 8.9 | -4.3 | 0.0 | 0.7 | 13.4
NS(=O)(=O)c1ccc(Nc2c([N+](=O)[O-])cc([N+](=O)[O-])c3cccnc23)cc1 | 1.8 | 3.8 | 33.7 | -0.7 | · | ·
CCC(C)c1ccccc1OCCON1C(=O)CCC1=O (centres undefined) | 7.1* | 7.6 | -21.1 | -0.1 | 1.7 | 2.0
COc1ccccc1N1CCN(C(=O)CN(c2cc(C)cc(C)c2)S(C)(=O)=O)CC1 | 6.4* | 5.9 | 15.4 | 0.1 | -0.1 | -0.2
CCCOc1ccc(-c2ccc(C(=O)O)cc2)cc1 | 6.3* | -22.5 | 7.8 | 0.0 | -0.1 | 1.6
Cc1cc(-c2cnc(C)nc2C2CCCN(Cc3ccncc3)C2)on1 (centres undefined) | 0.3 | -12.7 | 35.8 | -0.2 | · | ·
O=C1N(Cc2cccnc2)C[C@@H]2C[C@@H](c3cccn3-c3ncccn3)N3CCC[C@@]123 | 19.7* | 6.8 | 6.9 | 0.1 | 0.4 | -3.6
